Rows were chosen to be rich in hits. Some 2.5% of all compounds tested hit in one or more screens of this group.
MEKK2 WT-MEK5 = raises or lowers MEK5 binding to wildtype human MEKK2 PB1 domain. bead flow cytometry, Alexa488-MEK5 binding to MEKK2 WT; actives lie on both sides. binding response (% of control), % at 10 µM. hit rate 1.1% among 290,000. AID 1531; in the data active means binding response below about 67% or above about 130%
GRK2 aptamer HTS = human GRK2 inhibition via aptamer displacement; inhibition of aptamer binding, % at 10 µM; hit rate 0.59% among 330,000; P25098; bead flow cytometry, FAM-aptamer displacement from GRK2;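 active means inhibition of aptamer binding above 40%, roughly 3 SD of noise, on plates passing a quality check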;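 further: median bead fluorescence of bound FAM aptamer so fluorescent compounds give negative values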
Target sequence (P25098 whole entry, looked up): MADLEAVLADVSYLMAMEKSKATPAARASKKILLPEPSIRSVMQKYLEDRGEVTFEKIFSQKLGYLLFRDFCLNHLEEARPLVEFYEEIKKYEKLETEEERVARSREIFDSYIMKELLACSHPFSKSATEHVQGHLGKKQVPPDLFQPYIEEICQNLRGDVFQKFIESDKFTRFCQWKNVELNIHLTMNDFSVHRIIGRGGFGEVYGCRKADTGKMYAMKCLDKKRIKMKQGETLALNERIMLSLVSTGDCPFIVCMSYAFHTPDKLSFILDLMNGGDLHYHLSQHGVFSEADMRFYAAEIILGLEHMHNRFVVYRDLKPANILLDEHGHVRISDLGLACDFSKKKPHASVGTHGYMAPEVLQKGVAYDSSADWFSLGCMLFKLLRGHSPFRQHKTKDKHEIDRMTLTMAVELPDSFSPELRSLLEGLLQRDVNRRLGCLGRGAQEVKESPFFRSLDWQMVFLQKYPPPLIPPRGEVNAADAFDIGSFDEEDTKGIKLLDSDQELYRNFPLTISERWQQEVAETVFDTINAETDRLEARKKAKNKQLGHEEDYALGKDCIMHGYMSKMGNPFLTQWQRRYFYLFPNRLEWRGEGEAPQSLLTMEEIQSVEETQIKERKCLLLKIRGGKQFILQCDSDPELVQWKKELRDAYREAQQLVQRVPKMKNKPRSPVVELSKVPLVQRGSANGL
MEKK2mut PB1 HTS = signal of MEK5 binding to mutant human MEKK2 PB1 domain. bead flow cytometry, Alexa488-MEK5 binding to MEKK2 mutant. percent response, % at 10 µM. hit rate 0.35% among 290,000. AID 1530; in the data active means percent response above about 24%, passing the limit was not always enough
MEKK3 PB1 HTS = modulators (inhibitors or enhancers) of MEK5 binding to human MEKK3 PB1 domain | bead-based flow cytometry, Alexa488-MEK5 binding to MEKK3; actives lie on both sides; 0 = blocked by unlabeled MEK5, 100 = vehicle | binding response (% of control), % at 10 µM | hit rate 1.4% among 290,000;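 active means binding response more than 3 SD above or below the average of its plate-row segment, actives on both sides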;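 further: Alexa488 bead fluorescence after subtracting the streptavidin-only scavenger bead signal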
GRK2 inh confirm = human GRK2 inhibition confirmation, cherry pick 1; AID 504451; aptamer displacement, % at 10 µM; bead-bound GRK2, FAM-aptamer displacement, flow cytometry; hit rate 4% among 2,000; shares compounds with GRK2 aptamer HTS;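 active means aptamer displacement above 40%, near three times the noise of non-fluorescent compounds, on plates passing quality checks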;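 further: negative values mostly reflect intrinsic compound fluorescence rather than true enhancement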
Aptamer quench = counter-screen for GRK2 aptamer inhibitors: fluorescent aptamer quenchers; Fluorescent RNA aptamer beads, quenching, flow cytometry; hits give high values; 110 tested, under 10 active; fluorescence change (kMESF span), kMESF (concentration not given with the values); shares compounds with GRK2 aptamer HTS;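 active means compounds whose bead fluorescence drops by more than 37 kMESF across the dose range, marking them as dye quenchers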
Aptamer quench SP = counter-screen for GRK2 aptamer inhibitors: fluorescent aptamer quenchers | Carboxyfluorescein RNA aptamer on beads, flow cytometry quenching; hits give low values | 2,000 tested, under 10 active | fluorescence response (% of DMSO), % at 10 µM | shares compounds with GRK2 aptamer HTS;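 active means compounds that quench the bead-bound fluorescent RNA probe, cutting fluorescence to under half of the solvent control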;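 further: counterscreen run without GRK2 so only probe quenching by compound is measured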
GRK2 CP2 = confirmation of human GRK2 inhibitors binding RNA aptamer site; shares compounds with GRK2 aptamer HTS; bead-bound GRK2, FAM-aptamer displacement, flow cytometry; inhibition of aptamer binding, % at 10 µM; 360 tested, under 10 active;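 active means inhibition of aptamer binding above 40%, about triple the noise seen with nonglowing compounds, on plates passing quality control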;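 further: negative values mostly come from compounds that fluoresce themselves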
Aptamer quench 2 = counter-screen for GRK2 aptamer inhibitors: fluorescent aptamer quenchers; AID 504819; shares compounds with GRK2 aptamer HTS; Streptavidin beads, FAM-RNA aptamer fluorescence quenching, flow cytometry; 25 tested, under 10 active; change in fluorescence (kMESF span), kMESF (concentration not given with the values);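 active means compounds quenching the bead-bound labeled aptamer, with fluorescence dropping by more than 37 kMESF over the dose range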
FAM quench SP = aptamer fluorescence quenching in GRK2 counter-screen. shares compounds with GRK2 aptamer HTS. carboxyfluorescein RNA aptamer beads, flow cytometry quenching; hits give low values. 360 tested, under 10 active. fluorescence response vs DMSO, % at 10 µM;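 active means response vs DMSO under 50%, meaning signal dropped by over half, treated as fluorescence quencher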;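 further: labelled aptamer on streptavidin beads without GRK2 as a quench counter-screen; 100% = bead fluorescence of DMSO wells and lower means quenching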
FAM quench DR = counter-screen for GRK2 aptamer binding inhibitors: aptamer fluorescence quenching | shares compounds with GRK2 aptamer HTS | Bead-bound FAM RNA aptamer fluorescence quenching, flow cytometry; hits give low values | fluorescence ratio to DMSO, % at 11.1 µM | 35 tested, under 10 active | AID 588496;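 active means compounds that dim the fluorescent label, raw bead signal shifting by over 33 units between lowest and highest dose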
Numbers without * were called inactive.

Results for O=C(NNC(=O)c1ccccc1C(F)(F)F)c1csc(N2CCOCC2)n1 ?
MEKK2 WT-MEK5: 111.0; GRK2 aptamer HTS: 0.0; MEKK2mut PB1 HTS: 8.0; MEKK3 PB1 HTS: 104.0

How did CCc1ccccc1NC(=O)CCS(=O)(=O)c1ccc(Br)cc1 do in these assays?
MEKK2 WT-MEK5: 100.0; GRK2 aptamer HTS: 57.0*; MEKK2mut PB1 HTS: -3.0; MEKK3 PB1 HTS: 98.0; GRK2 inh confirm: 30.2; Aptamer quench: -0.1; Aptamer quench SP: 96.1; Aptamer quench 2: -1.3; FAM quench DR: 99.0

Results for Cc1[nH]c(=O)[nH]c(=O)c1S(=O)(=O)Nc1ccc(F)c(Cl)c1 ?
MEKK2 WT-MEK5: 106.0; GRK2 aptamer HTS: 47.0*; MEKK2mut PB1 HTS: 6.0; MEKK3 PB1 HTS: 108.0; GRK2 inh confirm: -3.3; Aptamer quench SP: 125.3

What do the screens show for `CN1CCN(C(=S)SCC(=O)Nc2nc(-c3ccccc3)c(-c3ccccc3)o2)CC1`?
MEKK2 WT-MEK5: 126.0; GRK2 aptamer HTS: 100.0*; MEKK2mut PB1 HTS: 18.0; MEKK3 PB1 HTS: 102.0; GRK2 CP2: -3.9; FAM quench SP: 98.0

Results for COc1ccccc1C(=O)N1CCCC1(C#N)c1ccccc1 (stereo not given) ?
MEKK2 WT-MEK5: 103.0; GRK2 aptamer HTS: 1.0; MEKK2mut PB1 HTS: 5.0; MEKK3 PB1 HTS: 104.0

What do the screens show for `Cc1ccc(/C=C/S(=O)(=O)NCC(=O)OCC(=O)N2CC(=O)Nc3ccccc32)cc1`?
MEKK2 WT-MEK5: 90.0; GRK2 aptamer HTS: 3.0; MEKK2mut PB1 HTS: -4.0; MEKK3 PB1 HTS: 94.0

What do the screens show for `Oc1ccccc1-c1nc(NCc2ccco2)c2ccccc2n1`?
MEKK2 WT-MEK5: 101.0; GRK2 aptamer HTS: 0.0; MEKK2mut PB1 HTS: -4.0; MEKK3 PB1 HTS: 100.0

Results for O=C(CCNC(=O)c1ccco1)Nc1nc(-c2ccccc2)cs1 ?
GRK2 aptamer HTS: 0.0

What do the screens show for `O=C(CSCC(=O)Nc1ccccc1)N/N=C/c1c(O)ccc2ccccc12`?
GRK2 aptamer HTS: 0.0

What do the screens show for `CNC(=O)c1[nH]cnc1C(=O)Nc1ccc(F)cc1`?
MEKK2 WT-MEK5: 106.0; GRK2 aptamer HTS: 89.0*; MEKK2mut PB1 HTS: 6.0; MEKK3 PB1 HTS: 103.0; GRK2 inh confirm: -2.9; Aptamer quench: 9.5; Aptamer quench SP: 141.6

How did NS(=O)(=O)c1cnccc1Oc1cccc(Cl)c1 do in these assays?
GRK2 aptamer HTS: 1.0

How did COC(=O)c1ccc(CS(=O)(=O)c2ccccc2C)o1 do in these assays?
MEKK2 WT-MEK5: 99.0; GRK2 aptamer HTS: 4.0; MEKK2mut PB1 HTS: 3.0; MEKK3 PB1 HTS: 99.0; GRK2 CP2: -2.1; FAM quench SP: 101.0

How did O=C(CCS(=O)(=O)c1ccc(Br)cc1)Nc1cc(F)ccc1F do in these assays?
MEKK2 WT-MEK5: 92.0; GRK2 aptamer HTS: 82.0*; MEKK2mut PB1 HTS: -3.0; MEKK3 PB1 HTS: 86.0; GRK2 CP2: 25.5; Aptamer quench 2: 1.4; FAM quench SP: 100.0; FAM quench DR: 99.0

Results for CC(C)CN(C(=O)C1CCCO1)C1CCS(=O)(=O)C1 (stereo not given) ?
GRK2 aptamer HTS: 1.0

How did CCOc1ccc(N2CC(C(=O)Nc3ccccc3OC)CC2=O)cc1 (stereo not given) do in these assays?
MEKK2 WT-MEK5: 101.0; GRK2 aptamer HTS: 0.0; MEKK2mut PB1 HTS: 2.0; MEKK3 PB1 HTS: 103.0

What do the screens show for `Cc1cc(=O)oc2cc(OC(C(=O)O)c3ccccc3)ccc12` (stereo not given)?
MEKK2 WT-MEK5: 108.0; GRK2 aptamer HTS: 84.0*; MEKK2mut PB1 HTS: 4.0; MEKK3 PB1 HTS: 105.0; GRK2 inh confirm: -25.1; Aptamer quench SP: 214.2

Results for Cn1c(C(=O)N2CCCC(C(=O)NCCCSC3CCCCC3)C2)cc2sccc21 (stereo not given) ?
GRK2 aptamer HTS: 25.0; GRK2 inh confirm: 1.3; Aptamer quench SP: 95.8

Results for CCCCOC(=O)c1cc(C)nc2ccc(Br)cc12 ?
MEKK2 WT-MEK5: 103.0; GRK2 aptamer HTS: 17.0; MEKK2mut PB1 HTS: 4.0; MEKK3 PB1 HTS: 108.0; GRK2 inh confirm: -0.7; Aptamer quench SP: 94.5

Results for O=C(NCc1nnc(SCC(=O)N2CCN(c3ccccc3)CC2)o1)c1c(F)cccc1Cl ?
MEKK2 WT-MEK5: 96.0; GRK2 aptamer HTS: 0.0; MEKK2mut PB1 HTS: -8.0; MEKK3 PB1 HTS: 101.0

Results for CN(C)CCCNc1c2ccccc2nc2ccccc12 ?
MEKK2 WT-MEK5: 114.0; GRK2 aptamer HTS: 17.0; MEKK2mut PB1 HTS: 2.0; MEKK3 PB1 HTS: 104.0

Results for CCOC(=O)C1(CCCc2ccccc2)CCN(CCCn2cccn2)CC1 ?
MEKK2 WT-MEK5: 114.0; GRK2 aptamer HTS: 93.0*; MEKK2mut PB1 HTS: 12.0; MEKK3 PB1 HTS: 107.0; GRK2 inh confirm: -3.2; Aptamer quench SP: 105.9

Results for O=C(CCN1CCCCC1)N1CCc2c([nH]c3ccccc23)C1c1cccnc1 (stereo not given) ?
GRK2 inh confirm: -3.0; Aptamer quench SP: 105.2

Results for CC(C)c1nnc(SCC(=O)N2CCc3ccccc32)n1N ?
MEKK2 WT-MEK5: 97.0; GRK2 aptamer HTS: 4.0; MEKK2mut PB1 HTS: -2.0; MEKK3 PB1 HTS: 103.0

Compound activity: PubChem BioAssay, NMMLSC
